# Shown are actives, neighbours in structure and some others; about 4% of the full set was active somewhere.
# TRHR enhancer – allosteric enhancers of human TRH receptor; TRHR cells, fluo-8 calcium fluorescence, EC20 TRH enhancement; enhancement, % at 2 µM; 360,000 compounds, 0.66% hits; AID 493056; in the data active = enhancement above about 30%
# Target sequence (P34981 whole entry, looked up): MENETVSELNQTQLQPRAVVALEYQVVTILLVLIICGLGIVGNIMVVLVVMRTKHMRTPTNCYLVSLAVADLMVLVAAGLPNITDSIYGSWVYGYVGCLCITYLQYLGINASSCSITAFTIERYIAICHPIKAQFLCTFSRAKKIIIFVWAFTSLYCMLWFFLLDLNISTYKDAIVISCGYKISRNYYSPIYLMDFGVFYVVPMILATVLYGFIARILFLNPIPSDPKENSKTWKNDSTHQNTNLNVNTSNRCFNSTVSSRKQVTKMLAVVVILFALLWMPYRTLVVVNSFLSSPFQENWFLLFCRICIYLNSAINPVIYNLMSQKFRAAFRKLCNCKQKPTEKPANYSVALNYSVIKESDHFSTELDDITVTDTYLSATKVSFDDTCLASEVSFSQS
#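 Enhancer read-out: after compound pinning and an initial kinetic agonist-mode read, an EC20 of TRH (10 nM final) was injected and fluo-8 calcium signal (Ex 480/Em 530) followed at 1 s/cycle for 100 cycles in TRHR-expressing cells.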
# D1 ag – human D1 receptor agonism. HEK293 T-REx D1 cells, calcium flux, agonist mode. P21728. activation, % at 2 µM. 360,000 compounds, 1% hits
#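 Inducible HEK293 T-REx D1 cells, force-coupled to calcium signalling, were plated at 4000 cells/well with tetracycline and held overnight at 30 C. After no-wash calcium dye loading, compound-evoked calcium rise over 180 s flagged agonists.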
# Glioma ERSR ind – inducers of ER stress response in human glioma cells; Potency, µM, hits mostly activators; U87-MG GRP78 promoter luciferase reporter, 16 h; AID 602332; 420,000 compounds, 0.02% hits; active = well fitted activation curve with a large enough effect; note: series mostly up to about 76 µM; nearly all actives have a fitted effect of over 35% in size
#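 Stably transfected U87-MG glioma cells carrying a GRP78-based luciferase sensor; 16 h compound incubation. Luminescence end-point read 10 min after Bright-Glo addition at room temperature.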
# D1 PAM – enhances dopamine response at the human D1 receptor; 360,000 compounds, 0.036% hits; HEK293 TREx D1 cells, calcium flux, dopamine EC20 potentiation; potentiation, % at 10 µM; in the data active = potentiation above about 30%
# D1 antagonist – blocks dopamine activation of the human D1 receptor | HEK293 TREx D1 cells, calcium flux, dopamine EC80; stronger effect = lower value | activity change, negative = inhibition, % at 10 µM | AID 504652 | 360,000 compounds, 3.2% hits; in the data active = activity change below about -30%
#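 Tetracycline-induced HEK293 T-REx cells with force-coupled D1 receptor were loaded with a no-wash calcium dye. Compound was added after a 10 s baseline and read kinetically for 180 s; EC80 dopamine was then added and calcium flux followed another 180 s.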
# TRHR ag – activates the human TRH receptor; P34981; TRHR cells, calcium flux fluo-8, FDSS agonist mode; activation, % at 2 µM; 360,000 compounds, 0.18% hits; AID 493084
#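 Fluo-8-loaded TRHR cells; 10 s baseline, compound added, kinetic Ca2+ fluorescence read 1/s, agonist mode.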
# Numbers stand for hits; n = inactive; x = no result shown. Cut-off read from the data, not from the text of the source, unless noted: active = activation above about 30%; inactive = the rest.
SMILES,TRHR enhancer,D1 ag,Glioma ERSR ind,D1 PAM,D1 antagonist,TRHR ag
CCOC(=O)Nc1nc(C)c(C(=O)c2ccc(Cl)cc2)s1,n,n,n,n,n,n
O=S(=O)(Cc1ccc(Cl)cc1)C1CCCCC1O (configuration not stated),n,n,n,n,n,n
CC(=O)N1CCCc2cc(S(=O)(=O)NCc3ccc(C)cc3)ccc21,n,n,n,n,-37,n
CCOCC(O)CNc1ccccc1 (configuration not stated),n,n,n,n,n,n
CC(=O)N1CCCc2cc(S(=O)(=O)NCCC3=CCCCC3)ccc21,n,n,n,n,-30,n
CCc1ccc(NC(=O)c2sc(-n3nc(C)c(Cc4ccc5c(c4)OCO5)c3C)nc2C)cc1,n,n,n,n,n,n
O=C(N/N=C/c1cc(Br)cc(Br)c1O)c1cccc(N2CCCC2=O)c1,n,n,n,n,n,n
COc1ccc(NC(=S)NC2CC3CCCC(C2)N3C2CC2)cc1 (configuration not stated),n,n,n,n,-37.7,n
O=C1/C(=C/c2cccs2)CCC/C1=C\c1cccs1,n,n,n,n,n,n
COc1ccc2[nH]c3c(=O)n(CCCCC(=O)N4CCC(C(N)=O)CC4)c(=S)[nH]c3c2c1,n,n,n,n,-36,n
COc1cccc(Nc2nc3ccc(OC)cc3s2)c1,n,n,n,n,n,n
Cc1nn(C)cc1CNC(=O)C1C2CCC(O2)C1C(=O)O (configuration not stated),n,n,x,n,n,n
O=C(c1csnn1)N1CCC2(CCCN(c3ccccc3)C2)CC1,x,x,n,x,x,x
O=C(COC(=O)c1cc(S(=O)(=O)NCc2ccccc2)ccc1O)c1cc2ccccc2o1,n,n,n,n,-62,n
Cc1c2c(nc3c(C(=O)NC4CCCCC4C)cnn13)CCCC2 (configuration not stated),n,n,x,n,n,n
CCC(C(=O)Nc1cc(C(=O)O)ccc1C)c1ccccc1 (configuration not stated),n,n,n,n,x,n
CCOC(=O)c1c(NC(=O)CSc2ncccn2)sc2c1CCN(Cc1ccccc1)C2,n,n,n,n,-77.7,n
CCO[C@H]1c2c(ccc3ccc(=O)oc23)OC(C)(C)[C@@H]1O,n,n,n,n,n,n
Cc1cccc(-c2nc(CN3CCN(Cc4cccc(F)c4)CC3)c(C)o2)c1,31.4,n,n,n,n,n
CC[C@@H]1C(c2cccc(Cl)c2)=NN(c2ccc(Br)cc2)[C@H]1C(=O)N1CCOC1=O,x,x,n,x,x,x
CC(=O)N1c2ccc(S(=O)(=O)NCCC(=O)NCCc3ccc(Cl)cc3)cc2CC1C (configuration not stated),n,n,n,n,n,n
O=C(NCN1CCN(c2ccccn2)CC1)c1cnccn1,n,n,n,n,n,n
Cc1cccc(NC(=O)c2ccccc2O)c1C,n,n,n,n,-32,n
CCCSc1nnc(-c2cnn(-c3ccccc3)c2-n2cccc2)n1C,n,36,n,n,n,n
Cc1nc2ccc(S(=O)(=O)N(C)CC(=O)Nc3cccc(C(F)(F)F)c3)cc2s1,n,n,x,n,-33,n
SMILES,TRHR enhancer,D1 ag,Glioma ERSR ind,D1 PAM,D1 antagonist,TRHR ag
C=CCNCCCCOc1cccc(Br)c1,n,32,n,n,n,n
CCOC(=O)c1ccc(-c2ccc(/C=C(\C#N)c3nc4ccc(C)cc4[nH]3)o2)cc1,n,269.6,x,n,n,119.7
O=C1[C@H]2[C@@H](C(=O)N1c1cccc3ccccc13)C1(C(=O)c3ccccc3C1=O)N1CCC[C@@H]21,34,n,n,n,n,n
COc1ccccc1/C=C/C(=O)OCC(=O)Nc1ccccc1Sc1ccccc1,n,50,n,n,n,n
Cc1cccc(C2CC(=O)Nc3cc4c(cc32)OCO4)c1 (configuration not stated),n,n,n,n,n,n
COc1ccc([N+](=O)[O-])cc1NC(=O)CCN1CCN(c2ccccc2OC)CC1,n,n,n,n,-46,n
Cc1cc(C)c(N)c(C(=O)O)c1,38,n,n,n,n,n

# Screens deposited in PubChem BioAssay by National Center for Advancing Translational Sciences (NCATS).
